Assay outcomes from PubChem.
AHR act – activators of human aryl hydrocarbon receptor; P35869; AHR-responsive luciferase reporter cells, luminescence; activation, % at 5 µM; hit rate 2.5% among 320,000; AID 2796; in the data active means activation above about 47%;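 further: 0% = vehicle wells and 100% = reference agonist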
Efflux pump inh – blocks antifungal efflux pumps in multiplex yeast assay | S. cerevisiae Candida pump triplex, Nile Red efflux | inhibition, % at 10 µM | hit rate 0.44% among 330,000 | AID 485275;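 active means plate passing quality check with inhibition over a set limit, or well fluorescence over plate mean plus 4 SD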;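 further: Nile Red retained in pooled yeast measured as flow cytometry median fluorescence; 0% = buffer negative control and 100% = Enniatin B positive control; higher means more Nile Red kept so more efflux inhibition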
ALR inh – inhibitors of human sulfhydryl oxidase ALR | P55789 | purified ALR, DTT oxidation, H2O2 HRP-luminol luminescence | inhibition, % (test concentration not listed) | hit rate 3.8% among 290,000 | AID 485317;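 active means mean replicate inhibition above about 79%, with every replicate also reaching it, limit read from the data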
Target sequence (P55789 whole entry, looked up): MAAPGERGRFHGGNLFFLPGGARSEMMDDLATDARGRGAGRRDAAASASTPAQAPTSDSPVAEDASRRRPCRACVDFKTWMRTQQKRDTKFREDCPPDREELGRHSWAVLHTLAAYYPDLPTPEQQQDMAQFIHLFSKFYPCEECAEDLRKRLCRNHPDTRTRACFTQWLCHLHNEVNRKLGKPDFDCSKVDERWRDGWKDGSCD
Bfl-1 A1 inh – inhibitors of the anti-apoptotic protein A1, read as caspase activation; MEF A1-2A-BIM cells, Caspase-Glo 3/7 luminescence, 3 h; percent of clofoctol response, vehicle zero; caspase activation, % (no concentration beside the values); hit rate 0.066% among 330,000; AID 2462;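 active means over half of replicate activation scores above 10%, or exactly half above 10 with the replicate mean above 10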
Mot1-301 SUMO – blocks SUMOylation pathway, rescuing yeast Mot1-301 growth; S. cerevisiae Mot1-301 growth rescue, ATP luminescence, 38.5C; percent above DMSO median, 100 means doubled; growth rescue, % at 18.8 µM; hit rate 1% among 320,000;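 active means every valid replicate shows activation above 250% relative to neutral control wells; inactive means the rest, any valid replicate at or below 250%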;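 further: OY570 slx delta 5 strain wells were the positive control but not used for scaling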
VLA-4 inh – inhibition in a human VLA-4 binding assay | P13612 | inhibition, % (about 7 µM as worked out from the volumes in the protocol) | hit rate 0.2% among 330,000 | VLA-4 expressing cells, ligand binding flow cytometry | AID 2557; in the data active means inhibition above about 50%
Active calls of the source: *. Shown are actives, neighbours in structure and some others; about 7.2% of the full set was active somewhere.

Results for CCOC(=O)CSc1nc2ccccc2c(=O)n1CC ?
AHR act: 0; Efflux pump inh: 0; ALR inh: -8; Bfl-1 A1 inh: 1; Mot1-301 SUMO: -8; VLA-4 inh: -2

What do the screens show for `N#C/C(=C\c1ccc(O)c(O)c1)C(=O)c1ccc(O)c(O)c1`?
AHR act: 0; Efflux pump inh: 0; ALR inh: 100*; Bfl-1 A1 inh: -4; Mot1-301 SUMO: -32; VLA-4 inh: -12

What do the screens show for `Cc1ccc(N/N=C/c2ccc(N3CCOCC3)cc2)cc1C`?
AHR act: 18; Efflux pump inh: 0; ALR inh: 99*; Bfl-1 A1 inh: 0; Mot1-301 SUMO: 446; VLA-4 inh: 4

How did CCc1cc(C(=O)Nc2ncccc2O)sc1C do in these assays?
AHR act: 78*; Efflux pump inh: 0; ALR inh: 14; Bfl-1 A1 inh: 0; Mot1-301 SUMO: -3; VLA-4 inh: 10

What do the screens show for `COc1ccc(N2C(=S)NC3CS(=O)(=O)CC32)cc1` (centres undefined)?
AHR act: 0; Efflux pump inh: 0; ALR inh: -2; Bfl-1 A1 inh: -1; Mot1-301 SUMO: -5; VLA-4 inh: 8

Results for Oc1ccccc1Cc1c(O)ccc2ccccc12 ?
AHR act: 11; Efflux pump inh: 0; ALR inh: 91*; Bfl-1 A1 inh: 1; Mot1-301 SUMO: -4; VLA-4 inh: 20

How did S=C1N(c2ccccc2)C(c2cccc3ccccc23)N2CCCN12 (centres undefined) do in these assays?
AHR act: 1; Efflux pump inh: 0; ALR inh: -13; Bfl-1 A1 inh: 0; Mot1-301 SUMO: -27; VLA-4 inh: 7

What do the screens show for `CCn1ncc(/C=N/NC(=O)c2cc(Cl)ccc2OC)c1C`?
AHR act: 76*; Efflux pump inh: 0; ALR inh: -3; Bfl-1 A1 inh: 0; Mot1-301 SUMO: -2; VLA-4 inh: 17

What do the screens show for `CC(C)(C)NC(=O)CSc1nc2ccc(Nc3nc(N4CCOCC4)nc(N4CCOCC4)n3)cc2s1`?
AHR act: 14; Efflux pump inh: 0; ALR inh: 99*; Bfl-1 A1 inh: 0; Mot1-301 SUMO: 2; VLA-4 inh: 0

How did Nc1cc(=O)nc(SCC(=O)Nc2cccc3ccccc23)n1CCc1ccccc1 do in these assays?
AHR act: 9; Efflux pump inh: 0; ALR inh: 98*; Bfl-1 A1 inh: 0; Mot1-301 SUMO: 0; VLA-4 inh: 12

What do the screens show for `COc1ccccc1NC(=O)CSc1nncn1N`?
Efflux pump inh: 0; ALR inh: -11; Bfl-1 A1 inh: 3; Mot1-301 SUMO: -3; VLA-4 inh: 2

What do the screens show for `CC(NC(=O)C12CC3CC(C)(CC(C)(C3)C1)C2)c1ccncc1` (centres undefined)?
AHR act: 0; Efflux pump inh: 0; ALR inh: -8; Bfl-1 A1 inh: 0; Mot1-301 SUMO: 16; VLA-4 inh: -2

What do the screens show for `COc1ccc([C@@H]2CC=C(C(=O)O)[C@H](c3ccccc3)N2S(=O)(=O)c2ccc(C)cc2)cc1OC`?
AHR act: 0; Efflux pump inh: 0; ALR inh: 4; Bfl-1 A1 inh: 1; Mot1-301 SUMO: -7; VLA-4 inh: 22

What do the screens show for `COc1ccc(N2CCN(CCNS(=O)(=O)c3ccc(C)cc3)CC2)cc1`?
AHR act: 3; Efflux pump inh: 0; Bfl-1 A1 inh: 1; Mot1-301 SUMO: -7; VLA-4 inh: 3

What do the screens show for `Cc1cc(OCC(=O)Nc2ccc(CN3CCCCC3)cc2)ccc1Cl`?
AHR act: 12; Efflux pump inh: 2; ALR inh: -14; Bfl-1 A1 inh: 0; Mot1-301 SUMO: 159; VLA-4 inh: 0

How did O=C(NCCc1ccc(Cl)cc1Cl)C1=CC=CN2CCS(=O)(=O)N=C12 do in these assays?
AHR act: 0; Efflux pump inh: 0; ALR inh: -3; Bfl-1 A1 inh: 0; Mot1-301 SUMO: 175; VLA-4 inh: -1

What do the screens show for `CCOC(=O)Cc1csc(NC(=O)CSC2=NCCS2)n1`?
AHR act: -1; Efflux pump inh: 0; ALR inh: 99*; Bfl-1 A1 inh: 0; Mot1-301 SUMO: 3; VLA-4 inh: 10

What do the screens show for `Cc1ccc[n+](CC(=O)Nc2ccc(N(C)C)cc2)c1`?
AHR act: 13; Efflux pump inh: 0; ALR inh: 100*; Bfl-1 A1 inh: 1; Mot1-301 SUMO: -16; VLA-4 inh: -2

How did CSCC[C@H](NC(=O)N1CCn2c1nc1ccccc12)C(=O)NCc1ccco1 do in these assays?
AHR act: 6; Efflux pump inh: 0; ALR inh: 96*; Bfl-1 A1 inh: 0; Mot1-301 SUMO: 19; VLA-4 inh: 5

How did Cc1cc(NC(=S)N(Cc2ccc(Cl)cc2)Cc2ccc(C(=O)O)cc2)ccc1Cl do in these assays?
AHR act: -2; Efflux pump inh: 0; ALR inh: 2; Bfl-1 A1 inh: -1; Mot1-301 SUMO: 5; VLA-4 inh: 4

What do the screens show for `C=CCOc1cccc(C(=O)N2CCCC(Nc3ccc(F)cc3)C2)c1` (centres undefined)?
AHR act: 4; Efflux pump inh: 0; ALR inh: 59; Bfl-1 A1 inh: 1; Mot1-301 SUMO: -12; VLA-4 inh: 0

What do the screens show for `O=C(CNC(=O)c1ccco1)OCc1cccc(Cl)c1`?
AHR act: 0; Efflux pump inh: 0; ALR inh: -3; Bfl-1 A1 inh: 0; Mot1-301 SUMO: -9; VLA-4 inh: 6

What do the screens show for `Cc1cccc(NC(=S)Nc2ccc(N3CCOCC3)cc2)c1C`?
AHR act: 12; Efflux pump inh: 0; ALR inh: 99*; Bfl-1 A1 inh: -1; Mot1-301 SUMO: -15; VLA-4 inh: 6

What do the screens show for `COc1ccc(N2CCN(CC(O)COc3cc(C)ccc3C)CC2)cc1` (centres undefined)?
AHR act: 7; Efflux pump inh: 0; ALR inh: 9; Bfl-1 A1 inh: -1; Mot1-301 SUMO: 19; VLA-4 inh: 10

What do the screens show for `O=C(O)Cn1cc(/C=C2/NC(=O)N(c3ccc(Cl)cc3)C2=O)c2ccccc21`?
AHR act: 14; Efflux pump inh: 0; ALR inh: 92*; Bfl-1 A1 inh: 1; Mot1-301 SUMO: -18; VLA-4 inh: 6

What do the screens show for `CCCc1cc(C(=O)Nc2cc(OC)c(Cl)cc2OC)no1`?
AHR act: 62*; Efflux pump inh: 0; Bfl-1 A1 inh: 0; Mot1-301 SUMO: 256; VLA-4 inh: 10

Results for COc1ccc2ccccc2c1/C=N/NC(=O)c1ccc([N+](=O)[O-])cc1 ?
AHR act: 0; Efflux pump inh: 0; ALR inh: -7; Bfl-1 A1 inh: 0; Mot1-301 SUMO: 3; VLA-4 inh: 4

What do the screens show for `CCOc1ccc(CCNC(=O)COC(=O)C2=NNC(=O)CC2)cc1OCC`?
AHR act: 3; Efflux pump inh: 0; ALR inh: -4; Bfl-1 A1 inh: 0; Mot1-301 SUMO: 7; VLA-4 inh: 5
